# USP28 inh – inhibitors of human USP28 deubiquitinase; Ubiquitin carboxyl-terminal hydrolase 28 (Homo sapiens), Q96RU2; inhibition, % at 25 µM; AID 1645857, 2021; purified USP28, Ub-rhodamine cleavage fluorescence, 30 min; 47,000 tested, 3% active
# USP30 inh – inhibitors of human USP30 deubiquitinase. AID 1645860, 2021. inhibition, % at 25 µM. Ubiquitin carboxyl-terminal hydrolase 30 (Homo sapiens), Q70CQ3. purified USP30, Ub-rhodamine cleavage fluorescence. 47,000 tested, 5.3% active
# Target sequence (Q70CQ3 whole entry, looked up): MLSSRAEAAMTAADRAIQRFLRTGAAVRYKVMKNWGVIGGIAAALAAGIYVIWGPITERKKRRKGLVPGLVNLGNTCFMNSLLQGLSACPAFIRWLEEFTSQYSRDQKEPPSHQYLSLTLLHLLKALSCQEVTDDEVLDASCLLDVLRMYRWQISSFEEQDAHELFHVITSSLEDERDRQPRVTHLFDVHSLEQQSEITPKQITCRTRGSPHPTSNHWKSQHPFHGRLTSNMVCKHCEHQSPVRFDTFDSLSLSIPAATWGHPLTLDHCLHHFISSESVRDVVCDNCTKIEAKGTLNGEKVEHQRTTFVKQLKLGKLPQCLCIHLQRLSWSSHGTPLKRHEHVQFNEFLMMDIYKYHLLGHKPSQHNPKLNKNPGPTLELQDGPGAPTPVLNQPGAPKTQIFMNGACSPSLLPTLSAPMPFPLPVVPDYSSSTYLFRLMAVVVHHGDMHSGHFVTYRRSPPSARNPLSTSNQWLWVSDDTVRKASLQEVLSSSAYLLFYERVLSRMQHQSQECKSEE
# * = called active by the depositor. Rows were chosen to be rich in hits. Some 7% of all compounds tested hit in one or more screens of this group. Cut-off read from the data, not from the text of the source: active = inhibition above about 30%; inactive = the rest.
SMILES,USP28 inh,USP30 inh
CN1CCc2c([nH]c3ccccc23)C1c1c(O)n(-c2ccccc2)c(=O)[nH]c1=O (stereo not given),-24,-108
Cc1ccc(Cl)cc1NC(=O)CSc1nc2cn(C)nc2c(=O)n1CC1CC1,28,54*
O=C(Nc1ccc(F)cc1F)C1=Cc2ccccc2OC1,-4,-9
CC(=O)N1CCC(c2cc(-c3cc(F)ccc3C(=O)O)nc(C)n2)CC1,14,23
CCC(C)Oc1cccc(C(=O)Nc2ccc(CN3CCOCC3)cc2)c1 (stereo not given),80*,0
Cc1nc2c(C)cccn2c(=O)c1Cc1nnc(SCC(=O)Nc2ccccc2)n1C,-4,33*
CC(C)c1ccc(/C=C/C(=O)N2CCc3ccccc3C2)cc1,29,36*
Cc1ccc2c(c1)OCC(=O)N2Cc1nc(-c2ccc(F)cc2)no1,-12,-48
Cc1nn(C)c2c1[C@@H](c1ccc(F)cc1)[C@H](NC(=O)c1ccccc1)C(=O)N2,80*,13
Cc1ccc(S(=O)(=O)Nc2cc(-c3ccncc3)no2)cc1F,-10,-50
CC(=O)N1CCN(c2cc(-c3noc([C@@H]4CCCN4Cc4cccnc4)n3)ccn2)CC1,-16,-102
CCOc1ncccc1C(=O)OCC(=O)c1ccc(C)c(C)c1,38*,-2
Cc1nc(N2CCC(C)CC2)ncc1-c1cc(=O)[nH]c(Nc2nc3ccccc3o2)n1,14,41*
COc1ccccc1NC1c2ccccc2C(=O)N1c1ccccn1 (stereo not given),-3,-16
Cc1cccc(NC(=O)Cn2cnc(S(=O)(=O)N3CCc4ccccc43)c2)c1C,4,-1
CC(Sc1nc2nn(-c3ccccc3)c(=O)c-2c2n1CCCCC2)C(=O)Nc1ccc(C#N)cc1 (stereo not given),16,33*
CC1=C(C(N)=O)C(c2ccc(C)o2)n2nc(-c3cccc(Cl)c3)nc2N1 (stereo not given),-8,-29
O=C(Nc1ccc(N2CCN(Cc3ccccc3)CC2)cc1)c1cc2ccccc2o1,1,6
CC(C)(C)OC(=O)N1C[C@@H]2C[C@@]3(C)[C@H](CCC[C@@H]13)N2C(=O)c1ccnnc1,6,20
O=c1oc2ccccc2cc1-c1nc(-c2ccc(Oc3ccccc3)cc2)cs1,36*,-127
O=C(Nc1nc2cc3c(cc2s1)OCCO3)C1CCCCC1,22,13
CC1=C(c2ccccc2)S(=O)(=O)N=C1N1CCCN(C(=O)c2ccccc2F)CC1,9,13
O=C(c1snc2c(=O)n(C3CC3)c(=O)[nH]c12)N1CCc2ccccc2C1,6,22
Cc1cc(NC(=O)c2cn[nH]c2S(=O)(=O)Nc2ccccc2)ccc1F,3,8
COc1ccc(S(=O)(=O)N(CC(=O)Nc2cccnc2)c2ccc(F)cc2)cc1OC,14,11
SMILES,USP28 inh,USP30 inh
CCOc1ccccc1-c1nc(Cn2cnc3ccccc3c2=O)no1,0,26
Cc1ccc(NC(=O)COC(=O)Cn2cnc3c2c(=O)n(C)c(=O)n3C)cc1,8,3
Cc1nc(-c2ccccn2)sc1C(=O)Nc1cccc(C(=O)NC2CC2)c1,3,-15
Cc1ccccc1NC(=O)CCN1C(=O)c2cccnc2Sc2ccccc21,9,38*
O=C(C1CCC1)N1CCN(c2nc3c(s2)CC(C(=O)N2CCCCC2)CC3)CC1 (stereo not given),8,1
O=C(CN1CCN(S(=O)(=O)c2ccc3c(c2)OCCCO3)CC1)N1CCCc2ccccc21,1,12
Cc1nc2sccn2c1-c1nc(-c2cc(Cl)ccc2Cl)cs1,19,46*
COc1cccc(C(=O)[C@H]2[C@]3(C(=O)Nc4ccccc43)[C@@H]3CCCN3[C@@]23C(=O)Nc2ccccc23)c1,11,13
N#Cc1ccccc1OCc1csc(-c2ccc(F)cc2)n1,25,23
Cc1ccc(-c2c3c4n(c(-c5ccc(Cl)cc5)cn4c2C(=O)Nc2ccccc2Cl)CCCC3)cc1,11,8
COc1cccc(-c2ccc(SCC(=O)Nc3ccc(NC(C)=O)cc3)nn2)c1,-4,-28
CC(Sc1nnc(-c2ccccc2Br)o1)C(=O)Nc1cccc(Cl)c1 (stereo not given),23,43*
O=C(c1ccccc1)C1CCN(S(=O)(=O)c2ccc(Cl)cc2)CC1,14,31*
FC(F)(F)c1cnc(-n2nccc2-c2ccc(Sc3ccccc3)cc2)c(Cl)c1,-4,-9
COC(=O)c1ccccc1NC(=O)c1sccc1Oc1ccc(F)cc1[N+](=O)[O-],7,19
COc1ccc(NC(=O)CCCCn2c(=O)[nH]c3ccccc3c2=O)cc1OC,-4,3
Cn1cc(CN2C[C@H]3C[C@H]4[C@](C2)(CN(Cc2ccccc2)S4(=O)=O)O3)cn1,14,20
CCc1ccccc1N(C)C(=O)c1[nH]nc2c1CSc1ccccc1-2,12,14
Cc1ccc2c(c1)C(=O)c1c(O)cccc1C2=O,3,11
CCCCCn1c(=O)[nH]c2cc(C(=O)NCCN3CCC(Cc4ccccc4)CC3)ccc2c1=O,14,44*
COc1cccc(CNC(=O)c2cc(CN3CCOCC3)on2)c1,-2,-1
O=C(CCCCn1c(=O)c2ccccc2n(CC(=O)Nc2ccc(F)c(Cl)c2)c1=O)NCc1ccco1,22,-6
O=C(/C=C\c1ccc2c(c1)OCO2)Nc1c2c(nn1-c1ccc(Cl)cc1)CS(=O)(=O)C2,36*,47*
O=S(=O)(c1ccccc1)c1cnc2ccccc2c1N1CCCCC1,11,31*
COc1ccc(-c2c(C(=O)O)sc3c2NC(=O)CC3c2cc(F)ccc2F)cc1 (stereo not given),14,35*
SMILES,USP28 inh,USP30 inh
O=C(/C=C/c1ccccc1)Nc1nc(-c2ccccc2)c(-c2ccccc2)s1,16,22
Cc1cc(-c2ccc(S(=O)(=O)NCc3ccc(Cl)cc3)s2)on1,59*,59*
Cn1c(SCc2c(F)cccc2Cl)nnc1-c1ccc2c(c1)OCCCO2,12,33*
Cc1ccc(C(=O)CSc2nnc(CC(=O)Nc3ccccc3F)n2C)cc1,2,0
Cc1cc(NC(=O)c2cc(-c3ccccn3)n[nH]2)ccc1Br,-8,-13
CCOc1ccc(-c2nc3c(cnn3-c3ccccc3)c(=O)[nH]2)cc1,-9,-2
CCOc1ccc(-c2ccc3nnc(SCC(=O)Nc4ccc(F)cc4)n3n2)cc1,-4,33*
COc1ccccc1Nc1cc(C)c2ccccc2n1,5,-4
O=C(c1nnn(Cc2ccc(Cl)cc2)c1-n1cccc1)N1CCCC1,76*,14
CCCCCNc1ncnc2c1CN(C1CCNC1)C(=O)CN2C (stereo not given),-6,-13
CC(=O)/C=C/C1(O)C(C)=CC(=O)CC1(C)C (stereo not given),6,33*
Cc1cc(NC(=O)c2cc(-c3cccnc3)n[nH]2)ccc1Br,48*,68*
Cc1ccc(C(=O)Oc2cc(N)n(S(=O)(=O)c3ccc(F)cc3)n2)cc1C,5,-6
COc1ccc(CCNC(=O)CCC(=O)Nc2ccc3nc(N4CCOCC4)cc(C)c3c2)cc1OC,-17,2
Cc1oc2ncn(CC(C)C)c(=O)c2c1C(=O)NC1CCCCC1,19,17
Cc1cccc(NC(=O)CNc2nc(Nc3ccccc3)nc(Nc3ccccc3)n2)c1,15,32*
CCC(=O)Nc1ccc2c(c1)nc(CSc1nccc(C)n1)n2CC,92*,6
COc1ccc(-n2nc3c(c2NC(=O)/C=C\c2ccccc2)CS(=O)(=O)C3)cc1,-9,-10
CC(=O)N1CCOc2ccc(S(=O)(=O)Nc3ccccc3F)cc21,3,17
O=C(CC1CC1)N1CCCN(Cc2noc(-c3ccccc3)n2)CC1,0,-12
CC(C)(C)C(=O)[C@@H]1[C@@H](C(=O)c2ccc3c(c2)OCO3)[C@@]2(C(=O)Nc3ccccc32)[C@H]2c3ccccc3C=CN12,31*,-67
Cc1cccc(NC(=O)CCc2ccnc(N3CCOCC3)c2)c1C,-5,-5

# Compound activity from PubChem.
